# Source: PMC4336329 (PLoS ONE, 2015)
# The campaign covered roughly 310,000 compounds. About 14,000 (4.5%) showed an effect of 50% or more. The effect is printed as a negative number. The sample as a whole holds a higher share of strong results than the screen did.
# Biological target: human ether-à-go-go-related gene (hERG) potassium channel (human, UniProt Q12809)
# Experiment: primary screen, population patch clamp on CHO cells stably expressing hERG; higher = less effect of the substance
# 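Note: peak tail current of the secondary pulse compared with the same well before compound.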
# Sequence of human ether-à-go-go-related gene (hERG) potassium channel (Q12809 whole entry, looked up): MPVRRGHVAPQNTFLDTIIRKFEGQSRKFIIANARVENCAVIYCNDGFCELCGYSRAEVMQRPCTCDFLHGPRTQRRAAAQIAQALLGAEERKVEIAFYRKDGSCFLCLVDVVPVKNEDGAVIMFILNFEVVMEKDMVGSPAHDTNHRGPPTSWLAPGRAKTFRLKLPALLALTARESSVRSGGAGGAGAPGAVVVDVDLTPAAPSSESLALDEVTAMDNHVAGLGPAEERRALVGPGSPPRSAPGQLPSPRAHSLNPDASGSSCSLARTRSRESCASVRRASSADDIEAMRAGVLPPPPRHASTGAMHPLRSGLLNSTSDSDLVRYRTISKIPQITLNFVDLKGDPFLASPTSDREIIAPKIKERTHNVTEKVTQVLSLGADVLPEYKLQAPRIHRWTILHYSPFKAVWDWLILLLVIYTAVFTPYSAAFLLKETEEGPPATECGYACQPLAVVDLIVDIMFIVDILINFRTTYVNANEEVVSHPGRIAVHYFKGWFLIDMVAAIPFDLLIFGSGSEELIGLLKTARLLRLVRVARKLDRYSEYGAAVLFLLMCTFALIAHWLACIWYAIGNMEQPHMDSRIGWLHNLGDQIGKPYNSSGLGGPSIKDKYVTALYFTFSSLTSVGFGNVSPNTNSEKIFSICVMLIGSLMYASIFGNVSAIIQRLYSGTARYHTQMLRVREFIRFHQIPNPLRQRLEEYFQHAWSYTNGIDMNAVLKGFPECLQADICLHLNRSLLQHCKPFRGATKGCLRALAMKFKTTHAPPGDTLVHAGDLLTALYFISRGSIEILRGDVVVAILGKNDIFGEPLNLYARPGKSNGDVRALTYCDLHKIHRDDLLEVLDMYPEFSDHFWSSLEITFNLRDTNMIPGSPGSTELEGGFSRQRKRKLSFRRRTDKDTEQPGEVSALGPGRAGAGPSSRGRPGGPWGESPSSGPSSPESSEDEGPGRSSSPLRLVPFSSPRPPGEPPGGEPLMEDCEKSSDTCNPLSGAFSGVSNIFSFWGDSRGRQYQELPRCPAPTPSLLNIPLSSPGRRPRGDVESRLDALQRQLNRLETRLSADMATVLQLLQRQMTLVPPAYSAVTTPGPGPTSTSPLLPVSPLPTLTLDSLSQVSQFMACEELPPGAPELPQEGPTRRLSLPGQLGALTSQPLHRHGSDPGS
row,Structure (SMILES),"hERG current change (%, negative = inhibition) at 10uM [%]"
1,COc1ccc(C(=O)NCC(=O)N/N=C/c2cccc(OC(=O)c3ccco3)c2)cc1OC,21.6
2,C/C(CCc1oc2ccc(Cl)cc2c1-c1ccc(C)o1)=N\O,22.9
3,CCc1nnc(SCC(=O)Nc2nccs2)n1CC,18
4,COC(CNC(=O)c1cccc2c1C(=O)N(Cc1cccnc1)C2)OC,-15.3
5,BrC(=C\c1ccccc1)/C=N/Nc1ccc2nncn2n1,-21.6
6,CCCCCCCNC(=O)C1(CC2CC(c3ccc(Cl)cc3)=NO2)CCN(C(=O)OC(C)(C)C)CC1 (stereo not shown),21.1
7,CCCCc1ccc(S(=O)(=O)N2CCN(C(=O)c3ccco3)CC2)cc1,-66.5
8,O=[N+]([O-])c1ccc(Oc2ccc(S(=O)(=O)N3CCOCC3)cc2)cc1,-63.4
9,COc1ccc(CCN2CC(C(=O)NC3CCCCC3)CC2=O)cc1OC (stereo not shown),10.2
10,CC1CCC(C(C)C)C(OC(=O)CSc2nc(N)cc(=O)[nH]2)C1 (stereo not shown),12.7
11,O=C1c2ccccc2C(Nc2ccc(S(=O)(=O)N3CCCCC3)cc2)N1Cc1ccco1 (stereo not shown),-22.7
12,O=C(Cc1ccc([N+](=O)[O-])cc1)N1CCN=C1SCc1ccccc1,-7.33
13,CCn1c(CSc2nc3ccccc3s2)nnc1SCC(=O)c1ccc2c(c1)OCCO2,-10.5
14,O=C(O)/C(=C\c1cccc(C(F)(F)F)c1)c1ccc(S(=O)(=O)N2CCCC2)s1,5.74
15,COc1ccc(-c2cnnn2-c2ccc(NC(=O)/C=C/c3ccc(OC)c(OC)c3)cc2)cc1,-5.92
16,CSc1ccccc1C(=O)Nc1cc2c(cc1C(=O)O)OCCCO2,18.2
17,O=C(NCc1ccccc1CN1CCCC1)c1cc2ccccc2o1,-69.4
18,CCN(CC)C1=CC(=[N+]2CCCC2)CC(C)(C)C1.[I-],-4.08
19,N#CC1=C(N)Oc2c(c(=O)oc3ccccc23)C1c1cccnc1 (stereo not shown),5.62
20,FC(F)(F)COc1nc(N/N=C/c2cccnc2)nc(N2CCCCC2c2ccccn2)n1 (stereo not shown),-60.8

row,Structure (SMILES),"hERG current change (%, negative = inhibition) at 10uM [%]"
1,CSc1n[nH]c(NCc2cccs2)n1,8.8
2,CCOC(=O)c1ccc(NC(=S)N(CCN2CCCCCC2)Cc2ccco2)cc1,-78.3
3,Cn1c(N2C(=O)CC(Cc3ccccc3)C2=O)nc2ccccc21 (stereo not shown),-17.6
4,C/C(=N\NC(=O)C(NC(=O)c1ccccc1)C(C)C)c1ccccc1 (stereo not shown),21.2
5,Cc1cc(C(=O)Nc2c(C)nn(Cc3ccc(Cl)cc3)c2C)no1,-15.4
6,CN(C(=O)c1ccc(C#N)cc1)c1nnc(-c2cnccn2)s1,-8.93
7,Cc1ccc(C)c2sc(NC(=O)c3nc4ccccc4s3)nc12,2.76
8,O=C(c1ccc(CS(=O)c2ccccc2Cl)o1)N1CCN(c2ccccc2)CC1 (stereo not shown),-38.2
9,Cc1ccc(C2CC(c3ccccc3C)n3nc(N)nc3N2)cc1 (stereo not shown),-14.6
10,COc1ccccc1Nc1nc(C)cc(=O)[nH]1,-7.91
11,O=C(O)/C=C/c1cnc2ccccc2c1,19.1
12,CNc1nc(NN)nc(Nc2ccccc2)n1,9.76
13,O=C(Cn1c(C(=O)N2CCN(C3CCCCC3)CC2)cc2sccc21)c1ccccc1,-70.7
14,Cc1ccc(-c2ccc(/C=C3\SC(N4CCOCC4)=NC3=O)o2)cc1,-64.8
15,Cc1ccc(C)c(CN2CCC(CNC(=O)Nc3ccc(C)c(F)c3)CC2)c1,-27.5
16,O=C(Nc1cccc(NC(=O)C2CC2)n1)C1CC1,-6.67
17,CCOC(=O)C1(CCOC)CCN(Cc2ccc(C(=O)OC)cc2)CC1,-27.2
18,NC(=O)[C@@H]1CC2(CC(c3cccc(NC(=O)COc4ccc(Cl)cc4)c3)=NO2)CN1C(=O)COc1ccc(Cl)cc1 (stereo partly shown),-29.4
19,CN(CC(=O)Nc1ccc(N2CCOCC2)cc1)CC(=O)Nc1cccc(C#N)c1,-13.9
20,Cc1ccc(-c2csc3nc[nH]c(=O)c23)cc1,6.88

row,Structure (SMILES),"hERG current change (%, negative = inhibition) at 10uM [%]"
1,CCOC(=O)c1cnc2c(Cl)cccc2c1NCCN1CCOCC1,-15.3
2,COc1ccc(C(=O)N2CC3(C)C4CCC3(C)C2(C#N)C4)cc1OC (stereo not shown),4.65
3,Cn1cc(CN2CCC(O)CC2)c(-c2ccc(Oc3ccccc3)cc2)n1,-23.7
4,Cc1ccc(/C=C/C(=O)Nc2ccc([N+](=O)[O-])cc2)o1,-1.05
5,Cn1c(-c2ccccc2)cnc1NCc1ccc(-c2ccccc2)cc1.O=C(O)C(=O)O,-10.4
6,COCCN1CCC(CNCc2cn[nH]c2-c2ccc(C)c(C)c2)C1 (stereo not shown),-3.39
7,CCCCN(CCCC)C(=O)CSc1nnc(-c2cc(OC)c(OC)c(OC)c2)o1,-58.5
8,Cc1ccccc1N1CCN(c2ncnc3scc(-c4cccs4)c23)CC1,-1.45
9,COc1ccc2[nH]c(CN3CCC(CO)(CCOc4ccccc4)CC3)c(C)c2c1,-45.3
10,CCCCCOc1ccc(CSc2ncn[nH]2)cc1,-17.4
11,CC(C)C[C@H]1CN=C(Nc2ccccc2)N1CCc1ccc(F)cc1,-62.4
12,O=C(COc1ccc(S(=O)(=O)NC2CCCCC2)cc1)NC1CC1,3.4
13,COC(=O)c1[nH]c2ccc(Cl)cc2c1NC(=O)CCN1CCOCC1,2.71
14,CCOc1ccc(CN2CCN(C3CCC3)CC2CCO)cc1 (stereo not shown),-19.2
15,CC(Oc1ccc2c3c(c(=O)oc2c1)CCCC3)C(=O)NCCCn1ccnc1 (stereo not shown),-2.45
16,CCc1ccc(C(=O)C(C)OC(=O)C2COc3ccccc3O2)cc1 (stereo not shown),-18.9
17,COc1ccc(C2=NCC(=O)N(CC(=O)NCc3ccco3)c3sc4c(c32)CCCC4)cc1OC,-17.3
18,Cl.Nc1nc(Nc2cccc(F)c2)nc2ccccc12,-19.3
